# Experimental data as given in the OligoGym collection.
# Target: HMP19
# Assay: pooled miR-30 sensor sort-seq; sequence = guide strand
# Conditions: shRNA
# Note: reference of the scale not given here.
row,Sequence,sensor-assay potency score (higher = more potent)
1,TAAACCACCAGGAACACGATGC,-0.408
2,TTGTTCTTCTGTTCCGGCTGAT,0.313
3,TACAGTGTTGTCTTGTAACTGG,-0.189
4,TAAGTGATTAACCTCCAAGGGA,-0.21
5,TTCTTGTCTTCACAATCACCTT,-1.21
6,TTCGGCACCCGGAACTTCCCTT,-0.311
7,TATCGGTTCAGACAACTCCAGC,-1.43
8,TCTTGTCTTCACAATCACCTTT,-0.0794
9,TTCACAATCACCTTTTCTGGAG,-0.586
10,TTGTACATGAGCCTGACTCGGC,-0.338
11,TTGGTTCCCTTCTCGCTGGGGT,0.36
12,TTATAGACGAATCCCTCTGGGC,-0.74

# Target: HMX2
# Assay: as above
# Conditions: shRNA
row,Sequence,sensor-assay potency score (higher = more potent)
1,TGTATAGGTTGTAGAGAGGTAA,-0.622
2,TTAAAGTCCGAGTGCGAAGGAG,-0.61
3,TTCTTTAAAGTCCGAGTGCGAA,-1.59
4,TTCTCTTCTTTAAAGTCCGAGT,-1
5,TGAAGCTGGAGACGCCACCGGC,-0.77
6,TGGAACCAAGTCTTTACCTGGG,-0.326
7,ATGGACTGGATGGTGAAGCTGG,-1.05
8,TCGAGCTGGTACACCTGGCTGC,-0.393
9,TCTTCTTCTTGGCCGCGCCGGC,-1.36
10,TCCGAGGACACGGACAGGCTGC,-1.46
11,TTTCTCTTCTTTAAAGTCCGAG,-0.831
12,TAAAGTCCGAGTGCGAAGGAGA,-1.28

# Target: HNF1A
# Assay: as above
# Conditions: shRNA
row,Sequence,sensor-assay potency score (higher = more potent)
1,TGGTTGGTAGCTCATCACCTGT,-1.74
2,TTCTGTACTCAGCAGGCTGTGG,-0.687
3,TACTTCTGCAGTCTCACTGGTC,-0.169
4,TAGGACTTGACCATCTTCGCCA,0.419
5,TAGCGTCTCTCGCTCCTCCTTG,-0.628
6,ATCGTCGTCCGTCTCGTCCTCG,-0.832
7,TTGTAGACACGCACCTCCGTGA,-0.58
8,TGAGCTCTGGTACAGCACCAGG,-1.55
9,TTGCTGGAGTCTGAGCTCTGGT,-1.14
10,ATGAAGGTCTCGATGACGCTGT,0.222
11,TTGATGACCGGCACACTCTGTG,0.355
12,TACAGCACCAGGCTGCTGGAGG,-0.908

# Target: HNRNPL
# Assay: as above
# Conditions: shRNA
row,Sequence,sensor-assay potency score (higher = more potent)
1,TACAGCGTAGCCATCAGCCATC,-1.38
2,TTGAACACATTCAAGCGTGTAG,0.215
3,TAAAAGTGAAGGTTAATCTTGG,0.553
4,TTGAACTGAGTCAAATTCCACC,-0.367
